Results as given in PubChem BioAssay AID1347076 (National Center for Advancing Translational Sciences (NCATS), 2019).
Hit rate of the full screen: of about 400,000 compounds, about 13,000 (3.2%) were called active. A call without a number means that no potency is given here. Not shown: some 18% with an inconclusive outcome. Calls come from the whole dose curve; as a rule, active = well fitted cell-killing curve with a large enough effect; inconclusive = small, poorly fitted or top-dose-only effect, or effect the other way; inactive = flat fitted curve, though single readings scatter. This excerpt belongs to a sample that is enriched for actives.

Assay: qHTS assay for MDR1-selective chemotherapeutics: Primary screen using the drug-selected MDR subline cells KB-V1; note: nearly all actives have a fitted effect of over 60% in size
Details: KB-V1 MDR cells viability, CellTiter-Glo, 72 h; series mostly up to 46.1 µM
Outline: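 KB-V1 cells (P-gp-expressing MDR subline of KB-3-1) in phenol-red-free DMEM with 10% FBS were exposed to library compounds over a concentration series for 72 h at 37 degrees C. Viability read by CellTiter-Glo luminescence; concentration-effect curves fitted after normalization.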
Potency is the fitted concentration of half-maximal effect.

Which Potency does the source give for `Fc1ccc(-n2ncc3c(Nc4ccc(Oc5ccccc5)cc4)ncnc32)cc1` here?
The Potency was “inactive”.

For `COCc1cccc(-c2csc(C(O)c3ccc(F)cc3)n2)c1` (stereo unspecified), which Potency is on record?
The Potency was “inactive”.

For `CCc1c(C)nc(N2CCN(Cc3ccccc3)CC2)[nH]c1=O`, which Potency is on record?
Its Potency is “inactive”.

Which Potency does the source give for `CCOc1ccccc1N(CC)C(=O)c1cc2ccc3cccnc3c2[nH]1` here?
The Potency was “inactive”.

With `COc1cc2[nH]c(O)c(C=O)c2cc1OC` as the compound, how does the Potency read?
Its Potency is “inactive”.

For `CN(CC(=O)Nc1cccc2c1CCCC2)S(=O)(=O)c1ccc(Cl)cc1`, which Potency is on record?
The Potency was “inactive”.

For `O=C1CC2(CCN(C(=O)COc3ccc(F)cc3)CC2)Oc2ccccc21`, which Potency is on record?
Its Potency is “inactive”.

With `Cc1ccc(C(=O)N/C(=C\c2cn(C)c3ccccc23)C(=O)N2CCN(C)CC2)cc1` as the compound, how does the Potency read?
Its Potency is “inactive”.

With `COc1ccc(Cl)cc1-c1cc(C(=O)Nc2cc(OC)c(OC)c(OC)c2)[nH]n1` as the compound, how does the Potency read?
The Potency was “inactive”.

For `COc1ccc(C/C(N)=N/OC(=O)c2ccco2)cc1OC`, which Potency is on record?
Its Potency is “inactive”.

With `CCOC(=O)c1cccc(NC(=O)CCn2nnc3ccccc32)c1` as the compound, how does the Potency read?
The Potency was 8.2 µM (active).

With `Cc1ccc(CC(=O)Nc2ccc(S(=O)(=O)N3CCOCC3)cc2)cc1C` as the compound, how does the Potency read?
The Potency was “inactive”.

With `Cc1ccccc1NC(=O)Cc1nc(COC(=O)CNC(=O)c2ccc(Cl)cc2Cl)cs1` as the compound, how does the Potency read?
The Potency was “inactive”.

For `Brc1ccccc1C1N=C(c2ccccc2)NO1` (stereo unspecified), which Potency is on record?
Its Potency is “inactive”.

Which Potency does the source give for `Nc1nc(NCCCN2CCOCC2)nc(Nc2ccccc2)c1[N+](=O)[O-]` here?
Its Potency is 23.1 µM (active).

With `COc1ccc(S(=O)(=O)Nc2cc3c(C(=O)OC(C)C)c(C)oc3c3ccccc23)cc1` as the compound, how does the Potency read?
Its Potency is 5.17 µM (active).

For `O=C(c1cc(Cl)cc(Cl)c1)N1CCC(=O)N(C(COCc2ccccc2)Cc2ccccc2)CC1` (stereo unspecified), which Potency is on record?
Its Potency is “inactive”.

With `COc1ccc(C(=O)NC2CC(C)(C)Cc3c2cnn3-c2ccccc2)c(OC)c1` (stereo unspecified) as the compound, how does the Potency read?
Its Potency is “inactive”.

Which Potency does the source give for `COC(=O)c1ccccc1NC(=O)c1cnn(-c2ccc(F)cc2)c1-n1cccc1` here?
Its Potency is “inactive”.

For `CC(C)CN1C(=O)CN(S(C)(=O)=O)CC1(C)C(=O)NCc1ccccc1` (stereo unspecified), which Potency is on record?
The Potency was “inactive”.

For `COc1ccc([N+](=O)[O-])cc1NC(=O)CCc1ccccc1`, which Potency is on record?
Its Potency is “inactive”.

Which Potency does the source give for `COc1ccc(C(=O)/C=C/c2ccc(OC3CSC3)cc2)cc1` here?
Its Potency is “inactive”.

Which Potency does the source give for `CCN(CC)Cc1nc2sc(C)c(C)c2c(=O)[nH]1` here?
Its Potency is “inactive”.

Which Potency does the source give for `Cc1ccc(C(=O)NNC(=O)C(C)Oc2ccc3ccccc3c2)o1` (stereo unspecified) here?
The Potency was “inactive”.

With `O=C(NC(c1ccc(Cl)cc1)c1cnccn1)C1CCN(Cc2ccc(Cl)cc2)CC1` (stereo unspecified) as the compound, how does the Potency read?
Its Potency is “inactive”.

With `CCn1c(=O)c(=O)n(CC)c2cc(N3CCCCC3)c(NC(=O)c3cccc(F)c3)cc21` as the compound, how does the Potency read?
Its Potency is “inactive”.

For `O=C(CCNC(=O)c1ccc(Br)cc1)NCC(c1ccco1)N1CCCCC1` (stereo unspecified), which Potency is on record?
The Potency was “inactive”.

With `O=C(NCc1ccncc1)NC12CC3CC(CC(C3)C1)C2` as the compound, how does the Potency read?
Its Potency is “inactive”.

Which Potency does the source give for `CCOC(=O)Nc1ccc(NC(=O)OCC)cc1` here?
Its Potency is “inactive”.

For `CC(C)c1ccc(-c2noc(C3CCCN(S(C)(=O)=O)C3)n2)cc1` (stereo unspecified), which Potency is on record?
Its Potency is 18.4 µM (active).

For `O=C(Nc1ncccc1O)c1ccc(S(=O)(=O)N2CCCC2)cc1`, which Potency is on record?
Its Potency is “inactive”.

With `Brc1cccc[n+]1Cc1cccc(C[n+]2ccccc2Br)c1` as the compound, how does the Potency read?
Its Potency is “inactive”.

Which Potency does the source give for `COC(=O)c1ccc(C(=O)OC)c(NC(=S)N2CCN(c3cc(Cl)ccc3C)CC2)c1` here?
The Potency was 20.6 µM (active).

Which Potency does the source give for `COc1ccc(-c2ccc(Nc3ccc(S(=O)(=O)N4CCCC4)cc3)nn2)cc1OC` here?
Its Potency is 13 µM (active).

For `Cc1ccccc1CS(=O)(=O)CC1(O)CCN(C(=O)c2cccc(C(F)(F)F)c2)CC1`, which Potency is on record?
The Potency was 14.6 µM (active).

With `Cc1nn(CC(=O)NCc2ccccn2)c(C)c1[N+](=O)[O-]` as the compound, how does the Potency read?
Its Potency is “inactive”.

With `Cc1sc2nc(-c3ccccc3F)oc(=O)c2c1C` as the compound, how does the Potency read?
Its Potency is “inactive”.

With `COC(=O)c1cnn(-c2ccc(C(=O)Nc3ccc(OC(F)(F)F)cc3)cc2)c1N` as the compound, how does the Potency read?
Its Potency is “inactive”.

Which Potency does the source give for `Cc1ccc(NC(=S)NC(=O)/C=C/c2ccc(Cl)cc2)cc1` here?
Its Potency is “inactive”.

With `CCc1nc2ccc(C(=O)Nc3cc(-c4ccccc4)ccc3OC)cn2c1N(CC)CC(=O)N(C)C` as the compound, how does the Potency read?
Its Potency is “inactive”.

With `Cc1nc2c(OCC(=O)C(C)(C)C)cccn2c1N(C)Cc1cccs1` as the compound, how does the Potency read?
Its Potency is “inactive”.

With `COc1cc(OC)c(NC(=O)N2CC3CCCN3c3ccccc32)cc1Cl` (stereo unspecified) as the compound, how does the Potency read?
The Potency was “inactive”.

Which Potency does the source give for `c1ccc(C2c3[nH]c4ccccc4c3CCN2Cc2cccn2-c2cccnc2)nc1` (stereo unspecified) here?
Its Potency is “inactive”.

Which Potency does the source give for `CN(Cc1c(F)cccc1Cl)C(=O)COC(=O)Cn1cnc2ccccc2c1=O` here?
Its Potency is “inactive”.

With `O=C(c1cn2ccccc2n1)N1CCc2c([nH]c3ccccc23)C1c1ccccn1` (stereo unspecified) as the compound, how does the Potency read?
The Potency was “inactive”.

For `Cn1c(=O)c2c(nc(Oc3ccc(C#N)cc3)n2Cc2ccc(Cl)cc2Cl)n(C)c1=O`, which Potency is on record?
Its Potency is “inactive”.

Which Potency does the source give for `Cc1cc([N+](=O)[O-])ccc1NC(=O)C1CCCO1` (stereo unspecified) here?
The Potency was “inactive”.

For `CNc1cncc(-c2ccc(NS(C)(=O)=O)cc2)n1`, which Potency is on record?
The Potency was 5.17 µM (active).

Which Potency does the source give for `O=C(C[C@H]1CC[C@H]2[C@@H](COC[C@H](O)CN2C(=O)c2ccccn2)O1)N1CCN(c2ccccc2)CC1` here?
The Potency was “inactive”.

Which Potency does the source give for `COc1ccc(-c2noc(CSc3nc4ccc(C)cc4[nH]3)n2)cc1` here?
Its Potency is “inactive”.

Which Potency does the source give for `CCc1ccc(-c2cc(C(=O)NN3CCN(C)CC3)c3ccccc3n2)cc1` here?
The Potency was “inactive”.

For `CSc1nc(N(C)NC(=O)c2cccc(C)c2)c2ccccc2n1`, which Potency is on record?
The Potency was 0.206 µM (active).

For `O=C(COC(=O)c1ccccc1OCCOc1ccccc1)Nc1cccc(Br)c1`, which Potency is on record?
Its Potency is “inactive”.

Which Potency does the source give for `CC1(C(=O)NS(=O)(=O)c2ccccc2)CCN1C(=O)C/C=C/c1ccccc1` (stereo unspecified) here?
Its Potency is “inactive”.

With `N#Cc1cccc(Nc2c3c(nc4ccccc24)CCCC3)c1` as the compound, how does the Potency read?
Its Potency is “inactive”.

For `Cc1ccccc1-c1nc(CS(=O)(=O)CC(=O)Nc2cc(Cl)cc(Cl)c2)c(C)o1`, which Potency is on record?
The Potency was “inactive”.

For `CCCC(=O)Nc1ccc(Cl)c(NC(=O)c2ccc(Br)o2)c1`, which Potency is on record?
Its Potency is 20.6 µM (active).

Which Potency does the source give for `CCOc1ccc(S(=O)(=O)N2CCN(C(=S)NCC3CCCO3)CC2)cc1` (stereo unspecified) here?
Its Potency is “inactive”.

Which Potency does the source give for `COc1ccc(Nc2cc(C)nc(-n3nc(C)cc3C)n2)cc1` here?
The Potency was 0.231 µM (active).

With `Cc1cc2nc(-c3ccc(Cl)cc3)c(Cc3cccc(F)c3)n2c(C)c1Br` as the compound, how does the Potency read?
Its Potency is “inactive”.

For `CCc1ccc([C@@H]2CC(=O)[C@@H]3CN(S(=O)(=O)c4ccc(C)cc4)[C@H](c4ccc(Cl)cc4)C[C@@H]3N2S(=O)(=O)c2ccc(C)cc2)cc1`, which Potency is on record?
Its Potency is “inactive”.
